Reference: PubChem BioAssay (NCI)
The panel holds about 83,000 compounds, 20% with a hit somewhere; the sample as a whole holds those more often.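 Negative percent growth values reflect cell death: -40 means 40% of the cells present at the start died, and -100 means all died.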 Unmarked numbers belong to inactive results. Active and inactive are the calls of the source. Rule for the calls: active = growth percent below 10; inactive = the rest.

What was measured:
Assay in all cases: NCI-60 one-dose screen, 48 h (100 = growth as untreated, 0 = no growth, -100 = all killed)
Settings in all cases: 10 µM unless noted
EKVX NSCLC = system: EKVX NSCLC
SN12C renal = system: SN12C renal
UO-31 renal = system: UO-31 renal
TK-10 renal = system: TK-10 renal
ACHN renal = system: ACHN renal
CAKI-1 renal = system: CAKI-1 renal
A498 renal = system: A498 renal
CCRF-CEM leukemia = system: CCRF-CEM leukemia
MOLT-4 leukemia = system: MOLT-4 leukemia

SMILES | growth (EKVX NSCLC) | growth (SN12C renal) | growth (UO-31 renal) | growth (TK-10 renal) | growth (ACHN renal) | growth (CAKI-1 renal) | growth (A498 renal) | growth (CCRF-CEM leukemia) | growth (MOLT-4 leukemia)
O=C1NC(=O)/C(=C/c2ccc3nccc(-c4ccncc4)c3c2)S1 | -16.9% (active) | -5.67% (active) | -37.7% (active) | -68.8% (active) | -21.2% (active) | -40.2% (active) | -77.1% (active) | 0.0384% (active) | -8.29% (active)
Cc1ncc(-c2ccnc(Nc3ccc(S(C)(=O)=O)cc3)n2)n1C(C)C | -10.5% (active) | 0.723% (active) | -9.24% (active) | -3.89% (active) | 0.0849% (active) | 9.99% (active) | -42.6% (active) | 4.05% (active) | -32.6% (active)
O=S1(=O)OC(c2ccc(O)c(Cl)c2)(c2ccc(O)c(Cl)c2)c2ccccc21 | 112% | 97% | 66.2% | 100% | 96.9% | 90.2% | 90.3% | 102% | 109%
NC(=O)c1c(OCc2c(F)cc(Br)cc2F)nsc1NC(=O)NCCCCN1CCCC1 | 4.31% (active) | 0.752% (active) | -76.8% (active) | -1.76% (active) | -29.7% (active) | -26.2% (active) | -13.8% (active) |  | -16.4% (active)
CN1CCN(CC(=O)Nc2ccc(-c3nc4ccccc4s3)cc2)CC1 | 83.7% | 77.7% | 57.5% | 94.8% | 71.2% | 73.5% | 59.5% |  | 78%
COc1cc(N2CCC(N(C)C)CC2)ccc1Nc1ncc(Cl)c(Nc2ccccc2P(C)(C)=O)n1 | 20% | 1.55% (active) |  | -43.9% (active) | 1.69% (active) | -60.9% (active) | -70% (active) | 10.4% | 13.4%
Cn1cnc2c(F)c(Nc3ccc(Br)cc3Cl)c(C(=O)NOCCO)cc21 | 54.4% | 65.9% | 40.9% | 33.7% | 52.1% | 40.2% | -37% (active) |  | 92.2%
CCCCOc1nc2cc(Cl)ccc2cc1/C=C/c1cc(/C=C/c2cc3ccc(Cl)cc3nc2OCCCC)n(-c2ccccc2)n1 | 113% | 94% | 89.9% | 91.4% | 75.6% | 78.5% | 97.9% |  | 84.8%
FC(F)(F)c1ccc(CNc2ccc(Cc3c[nH]c4ncc(Cl)cc34)cn2)cn1 | 30.3% | 52.2% | 10.7% | 18.3% | 31.6% | 25.2% | 18.3% |  | 7.19% (active)
CCOc1cc2ncc(C#N)c(Nc3ccc(F)c(Cl)c3)c2cc1NC(=O)/C=C/CN(C)C | -22% (active) | -51.7% (active) | -92.2% (active) | -75.9% (active) | -94.3% (active) | -59.6% (active) | -3.54% (active) | 0.208% (active) | -26% (active)
Nc1c(Cl)cccc1[N+](=O)[O-] | 104% | 103% | 90.4% | 125% | 104% | 104% | 101% |  | 99.6%
CCN(CC)c1cc2oc3cc(N)cc(=N)c-3nc2cc1C | 50.5% | 31.1% |  | 13.2% | 17.6% | 42.5% | 82% | 15.3% | 29.1%
Nc1cc(C(F)(F)F)c(-c2cc(N3CCOCC3)nc(N3CCOCC3)n2)cn1 | -13.4% (active) | -3.99% (active) | -34.4% (active) | -35.4% (active) | -8.54% (active) | -25.1% (active) | -80.4% (active) |  | -11.9% (active)
O=C(c1ccc(F)c(F)c1Nc1ccc(I)cc1F)N1CC(O)([C@@H]2CCCCN2)C1 | 24.4% | 34% | -9.6% (active) | 11.6% | 18.2% | 21.9% | -71.2% (active) | 39.7% | 4.19% (active)
Cn1cc(-c2ccc(F)c(C(F)(F)F)c2)nc1C1CCN(c2ncnc3[nH]ncc23)CC1 | 88% | 63.7% |  | 66.6% | 73.4% | 62.2% | 66.5% | 72.4% | 65.5%
